Values joined by “and” are separate entries in the source; they are usually repeats but may differ in a detail not shown here. Identical values can stand only once. The whole screen tested about 5,500 compounds, of which about 2,000 (36%) were called active. Roughly 18% stayed inconclusive and do not appear here. Cut-off read from the data, not from the text of the source: active = normalized growth mostly below about 0.91 (no sharp cut-off); inconclusive = no clear call, values can overlap the other calls; inactive = mostly above about 0.92. The list shows a part of the results.
Assay: chemical genetic growth profiling, strain panel (AID 1159580);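 note: tested at 20 µM; growth read once vehicle control cultures reached saturation at 30 °C; 1 = growth at the plate median or of vehicle wells; lower values mean less growth of the strain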
Conditions: S. cerevisiae deletion strains, growth OD

Measured: normalized growth

COc1ccc(-c2coc3c(OC)c(OC)cc(O)c3c2=O)cc1
inactive: locus YAL021C, strain ccr4, stronger effect = lower value 1.03 | locus YAL026C, strain drs2, stronger effect = lower value 1 | locus YAL030W, strain snc1, stronger effect = lower value 0.997 | locus YBL061C, strain skt5, stronger effect = lower value 0.999 | locus YBR009C, strain hhf1, stronger effect = lower value 1.01 | locus YBR023C, strain chs3, stronger effect = lower value 0.99 | locus YBR171W, strain sec66, stronger effect = lower value 1.03 | locus YBR229C, strain ROT2, stronger effect = lower value 0.988 | locus YBR231C, strain swc5, stronger effect = lower value 0.994 | locus YBR279W, strain paf1, stronger effect = lower value 0.995 | locus YCL011C, strain gbp2, stronger effect = lower value 0.998 | locus YCL016C, strain dcc1, stronger effect = lower value 1 | locus YCL029C, strain bik1, stronger effect = lower value 0.975 | locus YCL061C, strain MRC1, stronger effect = lower value 1.01 | locus YCL069W, strain vba3, stronger effect = lower value 0.999 | locus YCR088W, strain abp1, stronger effect = lower value 0.997 | locus YDL005C, strain med2, stronger effect = lower value 1 | locus YDL035C, strain GPR1, stronger effect = lower value 0.981 | locus YDL040C, strain nat1, stronger effect = lower value 1 | locus YDL074C, strain BRE1, stronger effect = lower value 0.924 | locus YDL101C, strain DUN1, stronger effect = lower value 0.988 | locus YDL185W, strain tfp1, stronger effect = lower value 1.01 | locus YDL192W, strain arf1, stronger effect = lower value 0.942 | locus YDR001C, strain nth1, stronger effect = lower value 0.997 | locus YDR069C, strain doa4, stronger effect = lower value 1 | locus YDR101C, strain arx1, stronger effect = lower value 0.947 | locus YDR137W, strain rgp1, stronger effect = lower value 0.951 | locus YDR159W, strain sac3, stronger effect = lower value 0.988 | locus YDR162C, strain NBP2, stronger effect = lower value 0.959 | locus YDR195W, strain ref2 1.05 | locus YDR297W, strain sur2, stronger effect = lower value 0.992 | locus YDR318W, strain mcm21, stronger effect = lower value 0.948 | locus YDR334W, strain swr1, stronger effect = lower value 1.01 | locus YDR335W, strain msn5, stronger effect = lower value 1 | locus YDR388W, stronger effect = lower value 0.974 | locus YDR392W, strain spt3, stronger effect = lower value 0.965 | locus YDR502C, strain sam2, stronger effect = lower value 0.95 | locus YEL003W, strain gim4, stronger effect = lower value 0.994 | locus YEL037C, strain rad23, stronger effect = lower value 1.01 | locus YEL061C, strain CIN8 (second series), stronger effect = lower value 1.01 | locus YER015W, strain faa2, stronger effect = lower value 1 | locus YER016W, strain bim1, stronger effect = lower value 1.01 | locus YER110C, stronger effect = lower value 0.959 | locus YER111C, strain swi4, stronger effect = lower value 1.03 | locus YER155C, strain BEM2 (second series), stronger effect = lower value 1.01 | locus YER155C, strain BEM2, stronger effect = lower value 0.996 | locus YER167W, strain BCK2, stronger effect = lower value 0.99 | locus YFR010W, strain ubp6, stronger effect = lower value 1.01 | locus YGL078C, strain dbp3, stronger effect = lower value 0.968 | locus YGL086W, strain mad1, stronger effect = lower value 0.954 | locus YGL167C, strain pmr1, stronger effect = lower value 1.01 | locus YGL173C, strain kem1, stronger effect = lower value 1 | locus YGL227W, strain vid30, stronger effect = lower value 1 | locus YGL240W, strain doc1, stronger effect = lower value 0.991 | locus YGL248W, strain PDE1, stronger effect = lower value 0.96 | locus YGL253W, strain hxk2, stronger effect = lower value 1.01 | locus YGR078C, strain PAC10, stronger effect = lower value 0.956 | locus YGR135W, strain pre9, stronger effect = lower value 0.928 | locus YGR229C, strain SMI1, stronger effect = lower value 0.896 | locus YHR013C, strain ard1, stronger effect = lower value 0.989 | locus YHR027C, strain rpn1, stronger effect = lower value 1.01 | locus YHR030C, strain SLT2, stronger effect = lower value 0.917 | locus YHR079C, strain IRE1 (second series), stronger effect = lower value 0.978 | locus YHR079C, strain IRE1, stronger effect = lower value 0.925 | locus YHR094C, strain hxt1, stronger effect = lower value 0.982 | locus YHR129C, strain ARP1, stronger effect = lower value 0.985 | locus YHR142W, strain chs7, stronger effect = lower value 0.976 | locus YHR200W, strain rpn10, stronger effect = lower value 0.941 | locus YIL066C, strain RNR3, stronger effect = lower value 0.986 | locus YIL073C, strain SPO22, stronger effect = lower value 0.9 | locus YIL125W, strain kgd1, stronger effect = lower value 0.983 | locus YIR030C, strain dcg1, stronger effect = lower value 0.961 | locus YJL092W, strain hpr5, stronger effect = lower value 1.01 | locus YJL095W, strain BCK1 (second series), stronger effect = lower value 0.995 | locus YJL095W, strain BCK1, stronger effect = lower value 0.871 and 0.958 | locus YJL115W, strain asf1, stronger effect = lower value 1.01 | locus YJL129C, strain trk1, stronger effect = lower value 0.999 | locus YJL134W, strain LCB3, stronger effect = lower value 1 | locus YJL154C, strain vps35, stronger effect = lower value 1.01 | locus YJL164C, strain tpk1, stronger effect = lower value 0.997 | locus YJL166W, strain qcr8, stronger effect = lower value 0.996 | locus YJL168C, strain set2, stronger effect = lower value 0.978 | locus YJL187C, strain SWE1 (second series), stronger effect = lower value 0.968 | locus YJL187C, strain SWE1, stronger effect = lower value 0.992 | locus YJR066W, strain TOR1, stronger effect = lower value 0.863 | locus YKL009W, strain mrt4, stronger effect = lower value 0.972 | locus YKL068W, stronger effect = lower value 0.993 | locus YKL085W, strain MDH1 (second series), stronger effect = lower value 0.979 | locus YKL085W, strain MDH1, stronger effect = lower value 0.979 | locus YKL160W, strain elf1, stronger effect = lower value 0.991 | locus YKR026C, strain gcn3, stronger effect = lower value 1.01 | locus YKR091W, strain srl3, stronger effect = lower value 0.999 | locus YLL001W, strain dnm1, stronger effect = lower value 1.01 | locus YLL026W, stronger effect = lower value 1.01 | locus YLL041C, strain sdh2, stronger effect = lower value 1.01 | locus YLR027C, strain aat2, stronger effect = lower value 1 | locus YLR039C, strain RIC1, stronger effect = lower value 0.903 | locus YLR058C, strain SHM2, stronger effect = lower value 0.96 | locus YLR102C, strain apc9, stronger effect = lower value 0.986 | locus YLR113W, strain HOG1, stronger effect = lower value 0.949 | locus YLR221C, strain rsa3, stronger effect = lower value 0.997 | locus YLR258W, strain gsy2, stronger effect = lower value 0.982 | locus YLR262C, strain YPT6 (second series), stronger effect = lower value 0.949 | locus YLR268W, strain sec22, stronger effect = lower value 0.927 | locus YLR320W, strain mms22, stronger effect = lower value 0.993 | locus YLR330W, strain CHS5, stronger effect = lower value 0.976 | locus YLR342W, strain FKS1, stronger effect = lower value 1 | locus YLR357W, strain rsc2, stronger effect = lower value 0.989 | locus YLR370C, strain arc18, stronger effect = lower value 1 | locus YLR371W, strain rom2, stronger effect = lower value 0.945 | locus YLR384C, strain iki3, stronger effect = lower value 1.01 | locus YLR418C, strain cdc73, stronger effect = lower value 0.855 | locus YML016C, strain PPZ1, stronger effect = lower value 0.985 | locus YML032C, strain rad52, stronger effect = lower value 0.951 | locus YML120C, strain ndi1, stronger effect = lower value 0.997 | locus YML124C, strain tub3, stronger effect = lower value 0.981 | locus YMR058W, strain fet3, stronger effect = lower value 1.01 | locus YMR078C, strain ctf18, stronger effect = lower value 0.976 | locus YMR125W, strain sto1, stronger effect = lower value 1.01 | locus YMR129W, stronger effect = lower value 1 | locus YMR205C, strain PFK2, stronger effect = lower value 0.991 | locus YMR223W, strain ubp8, stronger effect = lower value 0.95 | locus YMR231W, strain pep5, stronger effect = lower value 0.995 | locus YMR263W, strain SAP30, stronger effect = lower value 0.97 | locus YMR307W, strain GAS1, stronger effect = lower value 0.787 | locus YNL067W, strain RPL9B, stronger effect = lower value 0.968 | locus YNL071W, strain lat1, stronger effect = lower value 1 | locus YNL128W, strain TEP1, stronger effect = lower value 1.01 | locus YNL183C, strain NPR1, stronger effect = lower value 0.913 | locus YNL209W, strain ssb2, stronger effect = lower value 0.999 | locus YNL233W, strain BNI4, stronger effect = lower value 0.908 | locus YNL248C, strain rpa49, stronger effect = lower value 1.01 | locus YNL250W, strain rad50, stronger effect = lower value 0.997 | locus YNL271C, strain bni1, stronger effect = lower value 0.98 | locus YNL298W, strain CLA4, stronger effect = lower value 0.965 | locus YNL322C, strain KRE1 (second series), stronger effect = lower value 1.01 | locus YNR049C, strain mso1, stronger effect = lower value 1 | locus YNR052C, strain pop2, stronger effect = lower value 0.977 | locus YOL012C, strain htz1 0.766 | locus YOL147C, strain pex11, stronger effect = lower value 0.96 | locus YOR001W, strain rrp6, stronger effect = lower value 1.01 | locus YOR061W, strain CKA2, stronger effect = lower value 1 | locus YOR069W, strain VPS5, stronger effect = lower value 0.995 | locus YOR070C, strain gyp1, stronger effect = lower value 1.02 | locus YOR080W, strain dia2, stronger effect = lower value 1.01 | locus YOR083W, strain WHI5, stronger effect = lower value 0.99 | locus YOR106W, strain vam3, stronger effect = lower value 0.989 | locus YOR136W, strain idh2, stronger effect = lower value 0.976 | locus YOR144C, strain elg1, stronger effect = lower value 0.979 | locus YOR184W, strain ser1, stronger effect = lower value 0.887 | locus YOR231W, strain MKK1, stronger effect = lower value 0.949 | locus YOR265W, strain rbl2, stronger effect = lower value 1.01 | locus YOR270C, strain vph1, stronger effect = lower value 0.945 | locus YOR290C, strain snf2, stronger effect = lower value 0.986 | locus YOR316C, strain cot1, stronger effect = lower value 0.991 | locus YPL051W, strain arl3, stronger effect = lower value 0.997 | locus YPL078C, strain atp4, stronger effect = lower value 0.991 | locus YPL106C, strain sse1, stronger effect = lower value 0.948 | locus YPL240C, strain hsp82, stronger effect = lower value 0.994 | locus YPL241C, strain CIN2, stronger effect = lower value 1.01 | locus YPL256C, strain CLN2, stronger effect = lower value 0.904 | locus YPR119W, strain clb2, stronger effect = lower value 0.982 | locus YPR141C, strain kar3, stronger effect = lower value 0.979 | locus YPR167C, strain met16, stronger effect = lower value 0.955 | strain wtn01, stronger effect = lower value 0.942
active: locus YBR021W, strain FUR4, stronger effect = lower value 0.838 | locus YGR252W, strain gcn5, stronger effect = lower value 0.74 | locus YKR001C, strain vps1, stronger effect = lower value 0.871 | locus YNL307C, strain MCK1, stronger effect = lower value 0.903 | locus YPR163C, strain tif3, stronger effect = lower value 0.866
